A selection: hits, their analogues and other compounds. The true share with any hit is near 9.4%.
HPGD block: qHTS Assay for Inhibitors of HPGD (15-Hydroxyprostaglandin Dehydrogenase); purified HPGD, NADH fluorescence kinetic, PGE2 substrate; Potency, µM, inactives show at the top dose activity change, negative = inhibition, actives largely listed as inhibitors; hit rate 4.3% among 150,000; active means well fitted inhibition curve with a large enough effect, not every such curve was filed as active; inconclusive means small, poorly fitted or top-dose-only effect, or another doubt; inactive means no such curve, though single readings can be large or run the other way; further: potency means the concentration at half of the fitted maximal effect; on the % scale 0 is the no-effect control and ±100 the full control effect
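NADH formation kinetics: reaction with 30 uM PGE2 and 1 mM NAD+ (final), 20 nM enzyme, Tris-HCl pH 8 with Tween 20, after 15 min compound preincubation at room temperature. Fluorescence change, last versus first of five reads.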
IMPase inh: qHTS Assay for Identifying the Cell-Membrane Permeable IMPase Inhibitors; Inositol monophosphatase 1 (Rattus norvegicus), P97697; CHO-M1 cells, IP1 accumulation, HTRF TR-FRET ratio; inhibition (IP1 accumulation), % at 46.1 µM; 120,000 tested, under 10 active; AID 901, 2007; active means well fitted curve in the direction sought with a large enough effect in the signal ratio, not every such curve was filed as active; inconclusive means small, poorly fitted or top-dose-only effect, or a change in a side signal; inactive means no such curve, though single readings can be large or run the other way; the % refers to the signal ratio;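 further: cells stimulated with carbachol in lithium chloride buffer; plate controls were DMSO basal wells for no effect and reference inhibitor wells for full effect; higher means more IMPase inhibition seen as more IP1 and lower FRET ratio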
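Measured: the HTRF emission ratio (665/620 nm) plus the 620 nm donor channel, each fitted to the Hill equation to give AC50. Cells were CHO-M1 given compounds up to 46 uM and a 30 min carbachol stimulation at 37C.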
HTT aggregate: qHTS Multiplex Assay to Identify Dual Action Probes in a Cell Model of Huntington: Aggregate Formation (GFP). hit rate 1.1% among 220,000. AID 1688, 2009. PC12 HttQ103-GFP aggregates, Acumen cytometry, 40 h. Potency, µM (highest dose often 46.1 µM), for inactives: at the top dose activity change, negative = inhibition, usual class: inhibitors; further: potency means the concentration at half of the fitted maximal effect; on the % scale 0 is the no-effect control and ±100 the full control effect; nearly all actives have a fitted effect of over 60% in size
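Inducible Q103 Huntingtin exon 1–GFP PC12 line, 1500 cells/well in phenol red free DMEM with 5% equine and 5% calf serum. Tebufenozide 100 nM induced expression; compounds titrated; aggregates quantified by cytometry.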
ALDH1A1 inh: qHTS Assay for Inhibitors of Aldehyde Dehydrogenase 1 (ALDH1A1); Aldehyde dehydrogenase 1A1 (Homo sapiens), P00352; Purified ALDH1A1, NADH fluorescence, propionaldehyde substrate; Potency, µM (series often up to 75.3 µM), without a hit: at the top dose activity, negative = inhibition, actives largely listed as inhibitors; hit rate 7.3% among 220,000; active means well fitted inhibition curve with a large enough effect, not every such curve was filed as active; inconclusive means small, poorly fitted or top-dose-only effect, or another doubt; inactive means no such curve, though single readings can be large or run the other way;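 further: potency means the concentration at half of the fitted maximal effect; plate controls were no enzyme wells and a reference inhibitor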
Target sequence (P00352 whole entry, looked up): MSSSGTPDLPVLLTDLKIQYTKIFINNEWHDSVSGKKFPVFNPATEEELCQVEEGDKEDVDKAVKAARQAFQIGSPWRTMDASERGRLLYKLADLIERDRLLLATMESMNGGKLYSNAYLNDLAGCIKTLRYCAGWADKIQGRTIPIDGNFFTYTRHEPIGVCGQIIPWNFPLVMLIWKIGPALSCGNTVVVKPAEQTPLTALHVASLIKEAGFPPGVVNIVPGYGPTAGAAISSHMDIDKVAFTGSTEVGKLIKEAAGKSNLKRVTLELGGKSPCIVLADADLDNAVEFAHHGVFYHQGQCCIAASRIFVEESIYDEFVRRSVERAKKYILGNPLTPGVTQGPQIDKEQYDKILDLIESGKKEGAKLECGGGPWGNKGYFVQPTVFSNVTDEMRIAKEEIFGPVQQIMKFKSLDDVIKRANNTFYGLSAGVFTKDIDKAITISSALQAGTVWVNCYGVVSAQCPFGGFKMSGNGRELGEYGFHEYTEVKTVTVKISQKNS
IMPase Li cell: qHTS Assay for Identifying the Cell-Membrane Permeable IMPase Inhibitors: Potentiation with Lithium. CHO-M1 cells, IP1 TR-FRET (IP-One), carbachol + lithium. Potency, µM (series often up to 59.4 µM), without a hit: at the top dose activity, negative = IMPase inhibition, hits mostly inhibitors. hit rate 0.35% among 210,000. AID 1457, 2008;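 further: IP1 builds up when IMPase is blocked and the TR-FRET signal falls; potency means the concentration at half of the fitted maximal effect; plate controls were basal vehicle for no effect and high inhibitor control for full effect; nearly all actives have a fitted effect of over 50% in size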
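Concentration–response in CHO-M1 cells, lithium-potentiated; 30 min at 37C. IP1 detected by competitive TR-FRET after 10 min lysis at RT. Hill-fitted AC50.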
HTT cytoprotect: qHTS Multiplex Assay to Identify Dual Action Probes in a Cell Model of Huntington: Cytoprotection (ATP); PC12 HTT-Q103 induced, cytoprotection, ATP luminescence, 40 h; hit rate 0.14% among 230,000; AID 1471, 2008; Potency, µM (doses to about 56.4 µM), for inactives: cytoprotection (ATP increase), hits mostly activators; further: potency means the concentration at half of the fitted maximal effect; % of control where 0% means no effect; nearly all actives have a fitted effect of over 45% in size
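Compounds were screened for protection of PC12 cells against cell death after tebufenozide induction (100 nM final) of mutant Huntingtin exon 1 (Q103) fused to GFP.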
Starred values were filed as active, the others as inactive; [ ] = remark or other dose. Unless noted, the call rests on the fitted dose curve; in most records, active means well fitted curve in the direction sought with a large enough effect; inconclusive means small, poorly fitted or top-dose-only effect, or another doubt; inactive means no such curve, though single readings can be large; an effect the other way counts as inactive or inconclusive.

Results for O=C(Nc1cc(Cl)ccn1)C1CCN(S(=O)(=O)c2cccs2)CC1 ?
HPGD block: -3.1%; IMPase inh: 10.0; HTT aggregate: -13.7%[9.22 µM]; ALDH1A1 inh: 8.91µM*; IMPase Li cell: 4.6%[38.3 µM]; HTT cytoprotect: 14.6%

How did Cc1ccc(OCC(=O)N2N=C(C(F)(F)F)CC2(O)C(C)(C)C)cc1C (stereo not drawn) do in these assays?
HPGD block: -5.4%; IMPase inh: -1.6; HTT aggregate: inconclusive; ALDH1A1 inh: -2.8%; IMPase Li cell: 36.9%[38.3 µM]; HTT cytoprotect: -10.9%

Results for COc1ccc(C(=O)/C=C/C(=O)N(CC(=O)NC2CCCCC2)Cc2ccc(F)cc2)c(O)c1 ?
HTT aggregate: 3.1%[9.22 µM]; ALDH1A1 inh: inconclusive; IMPase Li cell: 27.2%; HTT cytoprotect: -31.6%[10 µM]

What do the screens show for `CC(C(=O)N1CCN(c2ccc([N+](=O)[O-])cc2)CC1)N1C(=O)C2CC=CCC2C1=O` (stereo not drawn)?
HTT aggregate: 10.9%; ALDH1A1 inh: -98.0%; IMPase Li cell: 2.3%; HTT cytoprotect: -27.0%

Results for Cc1ccc(-c2n[nH]c(=S)n2/N=C/c2cccn2C)cc1 ?
HPGD block: 8.91µM*; IMPase inh: 2.1; HTT aggregate: 1.9%; ALDH1A1 inh: -16.2%; IMPase Li cell: -5.8%[38.3 µM]; HTT cytoprotect: -12.2%

Results for Cc1cc2[nH]c(=S)[nH]c2cc1C ?
HPGD block: 14.1µM*; HTT aggregate: -4.4%; ALDH1A1 inh: 28.2µM*; IMPase Li cell: 4.5%; HTT cytoprotect: 31.9%[10 µM]

Results for COc1cc(NS(=O)(=O)c2ccc(N/C=C(\C#N)c3nc4cc(Cl)ccc4o3)cc2)nc(OC)n1 ?
HPGD block: 28.2µM*; IMPase inh: 6.9; HTT aggregate: inconclusive; ALDH1A1 inh: 8.8%; IMPase Li cell: 6.3%[38.3 µM]; HTT cytoprotect: 13.6%

Results for Cc1cc(C)cc(-c2cc3c(c(-c4c(O)c(-c5cc(C)cc(C)c5)cc5c4CCCC5)c2O)CCCC3)c1 ?
HPGD block: -3.9%; ALDH1A1 inh: 13.4%; IMPase Li cell: 4.1%; HTT cytoprotect: inconclusive

How did CC1CCc2sc(NC(=S)NC(=O)c3ccccc3)c(C#N)c2C1 (stereo not drawn) do in these assays?
HPGD block: -23.8%; HTT aggregate: 16.1%; ALDH1A1 inh: 10µM*; IMPase Li cell: 0.6%; HTT cytoprotect: -1.2%[10 µM]

How did Cc1nc(N2CCOCC2)c2nc(-c3ccccc3)n(CCN(C)C)c2n1 do in these assays?
HPGD block: inconclusive; ALDH1A1 inh: inconclusive; IMPase Li cell: -5.8%; HTT cytoprotect: -13.1%

What do the screens show for `CSCC(=O)N1CCCC(CNC(=O)c2ccc(-c3ccccc3)cc2)C1` (stereo not drawn)?
HTT aggregate: 2.2%[9.22 µM]; ALDH1A1 inh: 3.98µM*; IMPase Li cell: 1.7%; HTT cytoprotect: -8.8%[10 µM]

Results for CC1(C)CC2CC(C)(CN2C(=O)COc2cccc3ccccc23)C1 (stereo not drawn) ?
HPGD block: 31.6µM*; IMPase inh: 1.6; HTT aggregate: 5.9%; ALDH1A1 inh: 4.3%; IMPase Li cell: 35.0%[38.3 µM]; HTT cytoprotect: 4.1%

Results for COC(=O)CC1=NN(c2ccc(OC)cc2)C(=O)/C1=C\c1ccc(Cl)cc1 ?
HPGD block: 25.1µM*; HTT aggregate: -19.3%; ALDH1A1 inh: -10.8%; IMPase Li cell: -0.5%; HTT cytoprotect: -8.4%[10 µM]

What do the screens show for `O=C(Nc1nnc(SCc2ccc(Cl)cc2)s1)C1CCCO1` (stereo not drawn)?
HPGD block: -11.1%; IMPase inh: -7.0; HTT aggregate: -17.3%; ALDH1A1 inh: 2.7%; IMPase Li cell: 41.1%[38.3 µM]; HTT cytoprotect: -4.6%

Assay outcomes: PubChem, National Center for Advancing Translational Sciences (NCATS)
